Measurements: ChEMBL document CHEMBL1961873, “Compounds: GSK PKIS; Assays: Nanosyn kinase panel” (2012)

How the values were obtained:
[1] = molecular target: T1, Inhibitor of nuclear factor kappa-B kinase subunit epsilon (Homo sapiens) (UniProt Q14164); settings: at 1 µM;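 further: reported values are averaged percent inhibition figures against human IKKε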
T1 sequence (whole entry): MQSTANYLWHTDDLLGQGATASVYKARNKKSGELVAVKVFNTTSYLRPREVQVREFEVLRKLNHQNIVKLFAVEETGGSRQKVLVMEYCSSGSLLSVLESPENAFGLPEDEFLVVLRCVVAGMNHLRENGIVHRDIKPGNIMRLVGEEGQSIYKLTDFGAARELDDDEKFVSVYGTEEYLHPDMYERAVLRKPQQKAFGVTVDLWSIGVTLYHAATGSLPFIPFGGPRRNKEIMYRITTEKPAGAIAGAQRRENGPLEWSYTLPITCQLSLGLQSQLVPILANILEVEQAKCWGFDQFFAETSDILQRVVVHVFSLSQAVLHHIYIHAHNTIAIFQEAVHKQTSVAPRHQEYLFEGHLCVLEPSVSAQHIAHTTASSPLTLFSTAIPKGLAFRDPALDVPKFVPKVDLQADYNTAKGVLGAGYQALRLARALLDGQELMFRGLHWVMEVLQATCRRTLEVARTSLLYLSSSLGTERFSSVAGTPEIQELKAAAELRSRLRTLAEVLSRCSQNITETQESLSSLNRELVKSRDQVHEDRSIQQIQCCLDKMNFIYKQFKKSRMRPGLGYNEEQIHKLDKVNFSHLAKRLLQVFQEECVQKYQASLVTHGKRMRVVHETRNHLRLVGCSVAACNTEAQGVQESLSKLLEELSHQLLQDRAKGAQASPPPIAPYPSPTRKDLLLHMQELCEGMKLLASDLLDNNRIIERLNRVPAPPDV

[2] = molecular target: T2, Serine/threonine-protein kinase Nek1 (Homo sapiens) (UniProt Q96PY6); settings: at 0.1 µM
T2 sequence (whole entry): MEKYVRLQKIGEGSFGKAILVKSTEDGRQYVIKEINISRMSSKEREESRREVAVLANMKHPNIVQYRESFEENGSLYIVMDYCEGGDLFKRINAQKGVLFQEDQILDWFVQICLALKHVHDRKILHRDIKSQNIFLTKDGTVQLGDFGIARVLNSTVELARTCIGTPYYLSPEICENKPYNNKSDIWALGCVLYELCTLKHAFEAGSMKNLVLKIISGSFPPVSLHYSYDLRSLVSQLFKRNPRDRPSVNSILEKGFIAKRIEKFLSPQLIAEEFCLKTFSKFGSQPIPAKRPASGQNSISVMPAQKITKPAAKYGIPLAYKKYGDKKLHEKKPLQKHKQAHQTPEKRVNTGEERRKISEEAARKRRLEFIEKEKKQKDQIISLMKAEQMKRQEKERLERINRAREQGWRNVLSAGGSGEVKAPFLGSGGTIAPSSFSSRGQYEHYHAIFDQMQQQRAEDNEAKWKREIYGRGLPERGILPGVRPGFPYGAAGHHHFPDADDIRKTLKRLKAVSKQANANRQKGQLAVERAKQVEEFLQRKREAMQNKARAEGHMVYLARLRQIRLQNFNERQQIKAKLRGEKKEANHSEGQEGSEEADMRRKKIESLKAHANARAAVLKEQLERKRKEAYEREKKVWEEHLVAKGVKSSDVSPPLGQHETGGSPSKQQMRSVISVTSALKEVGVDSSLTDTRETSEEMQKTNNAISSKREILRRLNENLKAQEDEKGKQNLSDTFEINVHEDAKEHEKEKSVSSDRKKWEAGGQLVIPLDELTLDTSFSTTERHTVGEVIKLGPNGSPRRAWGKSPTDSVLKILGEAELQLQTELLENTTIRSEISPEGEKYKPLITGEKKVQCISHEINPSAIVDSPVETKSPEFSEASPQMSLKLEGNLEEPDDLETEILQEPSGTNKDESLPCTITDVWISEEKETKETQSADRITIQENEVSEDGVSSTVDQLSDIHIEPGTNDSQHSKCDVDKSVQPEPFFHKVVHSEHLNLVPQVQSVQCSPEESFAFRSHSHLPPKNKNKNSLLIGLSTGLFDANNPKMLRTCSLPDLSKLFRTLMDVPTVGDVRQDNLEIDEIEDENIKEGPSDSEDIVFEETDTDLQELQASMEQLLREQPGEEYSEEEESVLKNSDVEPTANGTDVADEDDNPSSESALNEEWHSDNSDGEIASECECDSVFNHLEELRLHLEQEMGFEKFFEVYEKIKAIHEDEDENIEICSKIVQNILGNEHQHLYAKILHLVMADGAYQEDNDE

[3] = molecular target: T2, Serine/threonine-protein kinase Nek1 (Homo sapiens); settings: at 1 µM
[4] = molecular target: T3, Serine/threonine-protein kinase Nek2 (Homo sapiens) (UniProt P51955); settings: at 0.1 µM
T3 sequence (whole entry): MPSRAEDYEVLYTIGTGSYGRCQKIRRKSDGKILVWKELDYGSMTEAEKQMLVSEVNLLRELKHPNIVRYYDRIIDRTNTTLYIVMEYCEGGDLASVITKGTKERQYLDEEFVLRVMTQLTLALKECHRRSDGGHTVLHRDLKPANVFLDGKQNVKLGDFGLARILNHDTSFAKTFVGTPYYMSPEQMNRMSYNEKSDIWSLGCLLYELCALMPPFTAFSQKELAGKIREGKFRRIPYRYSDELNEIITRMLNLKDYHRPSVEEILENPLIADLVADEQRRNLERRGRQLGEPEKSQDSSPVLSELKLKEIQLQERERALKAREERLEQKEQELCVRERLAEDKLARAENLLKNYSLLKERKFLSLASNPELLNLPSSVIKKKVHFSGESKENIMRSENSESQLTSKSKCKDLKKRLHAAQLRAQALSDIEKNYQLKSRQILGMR

[5] = molecular target: T3, Serine/threonine-protein kinase Nek2 (Homo sapiens); settings: at 1 µM
[6] = molecular target: Serine/threonine-protein kinase Nek6 (Homo sapiens) (UniProt Q9HC98); settings: at 0.1 µM
Sequence of Serine/threonine-protein kinase Nek6 (Homo sapiens) (Q9HC98 whole entry): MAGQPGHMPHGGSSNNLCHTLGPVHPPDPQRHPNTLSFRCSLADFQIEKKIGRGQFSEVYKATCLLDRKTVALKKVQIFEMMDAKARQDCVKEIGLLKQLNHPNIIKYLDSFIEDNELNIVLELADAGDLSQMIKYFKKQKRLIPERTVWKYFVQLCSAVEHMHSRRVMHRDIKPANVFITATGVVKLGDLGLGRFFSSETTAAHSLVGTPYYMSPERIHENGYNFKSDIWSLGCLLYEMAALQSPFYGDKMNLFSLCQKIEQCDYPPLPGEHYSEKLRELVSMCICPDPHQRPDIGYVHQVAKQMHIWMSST

[7] = molecular target: Serine/threonine-protein kinase Nek6 (Homo sapiens) (UniProt Q9HC98); settings: at 1 µM
[8] = molecular target: Serine/threonine-protein kinase Nek7 (Homo sapiens) (UniProt Q8TDX7); settings: at 0.1 µM
Sequence of Serine/threonine-protein kinase Nek7 (Homo sapiens) (Q8TDX7 whole entry, looked up): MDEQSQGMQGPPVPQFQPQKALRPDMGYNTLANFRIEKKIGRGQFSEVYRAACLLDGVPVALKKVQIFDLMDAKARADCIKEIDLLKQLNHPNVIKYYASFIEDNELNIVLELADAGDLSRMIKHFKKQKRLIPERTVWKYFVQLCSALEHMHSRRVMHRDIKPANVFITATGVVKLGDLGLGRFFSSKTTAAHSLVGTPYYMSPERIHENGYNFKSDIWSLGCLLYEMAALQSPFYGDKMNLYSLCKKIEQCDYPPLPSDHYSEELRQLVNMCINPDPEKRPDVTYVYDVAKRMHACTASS

[9] = molecular target: Serine/threonine-protein kinase Nek7 (Homo sapiens) (UniProt Q8TDX7); settings: at 1 µM
[10] = molecular target: T4, Serine/threonine-protein kinase Nek9 (Homo sapiens) (UniProt Q8TD19); settings: at 0.1 µM;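 further: reported value is the mean percent inhibition of NEK9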
T4 sequence (whole entry): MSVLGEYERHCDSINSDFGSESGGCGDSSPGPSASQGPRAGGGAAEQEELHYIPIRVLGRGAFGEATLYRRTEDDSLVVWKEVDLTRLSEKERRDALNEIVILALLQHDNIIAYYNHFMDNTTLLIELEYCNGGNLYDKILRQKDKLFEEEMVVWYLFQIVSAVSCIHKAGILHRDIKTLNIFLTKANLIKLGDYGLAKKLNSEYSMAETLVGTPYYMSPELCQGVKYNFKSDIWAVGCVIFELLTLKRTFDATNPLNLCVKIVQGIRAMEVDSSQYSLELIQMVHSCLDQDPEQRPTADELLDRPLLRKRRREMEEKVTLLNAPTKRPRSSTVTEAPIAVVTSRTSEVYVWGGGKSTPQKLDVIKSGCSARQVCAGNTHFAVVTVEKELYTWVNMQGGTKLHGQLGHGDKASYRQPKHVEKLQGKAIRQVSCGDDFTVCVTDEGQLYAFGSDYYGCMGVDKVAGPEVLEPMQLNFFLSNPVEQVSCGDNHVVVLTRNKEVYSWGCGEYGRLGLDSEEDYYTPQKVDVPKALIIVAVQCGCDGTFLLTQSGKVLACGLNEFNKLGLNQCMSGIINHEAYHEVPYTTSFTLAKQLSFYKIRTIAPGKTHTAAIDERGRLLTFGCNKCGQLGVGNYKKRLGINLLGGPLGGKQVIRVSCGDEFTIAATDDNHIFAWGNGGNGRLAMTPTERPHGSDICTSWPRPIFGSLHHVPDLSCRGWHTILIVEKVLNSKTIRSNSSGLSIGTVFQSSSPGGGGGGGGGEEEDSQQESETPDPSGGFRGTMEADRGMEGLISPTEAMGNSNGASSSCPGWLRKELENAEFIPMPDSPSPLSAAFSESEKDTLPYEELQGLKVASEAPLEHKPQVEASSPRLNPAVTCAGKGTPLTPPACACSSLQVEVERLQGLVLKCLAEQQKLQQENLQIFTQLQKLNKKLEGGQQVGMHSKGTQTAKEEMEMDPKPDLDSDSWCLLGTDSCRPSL

COc1ccc(-c2ccncc2)cc1C(N)=O
inhibition [1]: 6.43% | inhibition [2]: 3.59% | inhibition [3]: 6.47% | inhibition [4]: 5.42% | inhibition [5]: 6.48% | inhibition [6]: -0.26% | inhibition [7]: 1.43% | inhibition [8]: 3.68% | inhibition [9]: 8.72% | inhibition [10]: 4.72%
